# Measurements: the supplement of paper PMC11732987, “Enantioselective OTUD7B fragment discovery through chemoproteomics screening and high-throughput optimisation” (Communications Chemistry, 2025)
# Unmarked numbers belong to inactive results.
# What was measured:
# Assay in all cases: log2 ratio of Biotin-Ahx-Ub-VS probe labelling (fragment/DMSO); higher = less target engagement (more negative = stronger competition), active = hit call of the paper (q ≤ 0.05, log2 ratio ≤ -1)
# Settings in all cases: compound concentration: 200 uM; treatment time: 3 h
# [1] = molecular target: USP54 (UniProt Q70EL1)
# In short: (§1)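 Labelled DUBs from HEK293T lysate were NeutrAvidin-enriched, digested with LysC and trypsin, and run by diaPASEF LC-MS/MS. Before that, each 495 µg sample in Tris/CHAPS/IGEPAL buffer with protease inhibitors was treated in triplicate with fragment at 200 µM or vehicle for 3 h, then with Biotin-Ahx-Ub-VS at 0.5 µM final for 1 h. Values are average log2 ratios of fragment over vehicle by unpaired t-test, based on global-median-normalised Spectronaut label-free quantities from proteins with ≥2 unique peptides.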
# [2] = molecular target: USP7 (UniProt Q93009)
# In short: as §1
# [3] = molecular target: T1, USP8 (UniProt P40818)
# T1 sequence (whole entry): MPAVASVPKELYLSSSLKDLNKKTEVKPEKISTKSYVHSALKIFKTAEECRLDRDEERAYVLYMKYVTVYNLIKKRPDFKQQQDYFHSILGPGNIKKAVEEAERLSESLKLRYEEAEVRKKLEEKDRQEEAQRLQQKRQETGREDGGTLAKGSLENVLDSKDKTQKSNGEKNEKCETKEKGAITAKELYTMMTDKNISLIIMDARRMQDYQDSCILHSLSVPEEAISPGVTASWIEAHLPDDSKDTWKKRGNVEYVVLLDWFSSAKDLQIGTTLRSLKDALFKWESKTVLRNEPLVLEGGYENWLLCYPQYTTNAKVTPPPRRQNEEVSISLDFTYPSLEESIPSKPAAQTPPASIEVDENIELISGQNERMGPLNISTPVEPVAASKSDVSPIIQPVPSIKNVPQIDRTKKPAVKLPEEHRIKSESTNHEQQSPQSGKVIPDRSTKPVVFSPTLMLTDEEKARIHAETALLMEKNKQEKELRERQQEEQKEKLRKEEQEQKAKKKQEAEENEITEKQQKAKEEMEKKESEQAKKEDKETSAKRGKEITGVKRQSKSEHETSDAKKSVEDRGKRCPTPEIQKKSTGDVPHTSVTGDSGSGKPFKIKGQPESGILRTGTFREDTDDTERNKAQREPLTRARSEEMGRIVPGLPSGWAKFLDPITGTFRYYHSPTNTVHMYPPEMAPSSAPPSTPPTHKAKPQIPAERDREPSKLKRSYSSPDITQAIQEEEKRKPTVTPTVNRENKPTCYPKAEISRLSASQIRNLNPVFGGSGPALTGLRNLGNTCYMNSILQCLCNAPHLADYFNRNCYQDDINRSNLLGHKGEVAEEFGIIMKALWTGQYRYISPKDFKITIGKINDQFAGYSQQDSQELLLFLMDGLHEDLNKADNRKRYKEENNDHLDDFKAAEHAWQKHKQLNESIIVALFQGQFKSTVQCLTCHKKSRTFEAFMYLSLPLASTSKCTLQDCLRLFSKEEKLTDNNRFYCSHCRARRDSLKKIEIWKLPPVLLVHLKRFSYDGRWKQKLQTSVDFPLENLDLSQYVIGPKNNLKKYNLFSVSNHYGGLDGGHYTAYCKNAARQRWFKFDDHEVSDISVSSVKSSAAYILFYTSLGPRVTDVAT
# In short: as §1
# [4] = molecular target: USP9X (UniProt Q93008)
# In short: as §1
# [5] = molecular target: UniProt O00487
# In short: as §1
# Chain of USP9X (Q93008 whole entry): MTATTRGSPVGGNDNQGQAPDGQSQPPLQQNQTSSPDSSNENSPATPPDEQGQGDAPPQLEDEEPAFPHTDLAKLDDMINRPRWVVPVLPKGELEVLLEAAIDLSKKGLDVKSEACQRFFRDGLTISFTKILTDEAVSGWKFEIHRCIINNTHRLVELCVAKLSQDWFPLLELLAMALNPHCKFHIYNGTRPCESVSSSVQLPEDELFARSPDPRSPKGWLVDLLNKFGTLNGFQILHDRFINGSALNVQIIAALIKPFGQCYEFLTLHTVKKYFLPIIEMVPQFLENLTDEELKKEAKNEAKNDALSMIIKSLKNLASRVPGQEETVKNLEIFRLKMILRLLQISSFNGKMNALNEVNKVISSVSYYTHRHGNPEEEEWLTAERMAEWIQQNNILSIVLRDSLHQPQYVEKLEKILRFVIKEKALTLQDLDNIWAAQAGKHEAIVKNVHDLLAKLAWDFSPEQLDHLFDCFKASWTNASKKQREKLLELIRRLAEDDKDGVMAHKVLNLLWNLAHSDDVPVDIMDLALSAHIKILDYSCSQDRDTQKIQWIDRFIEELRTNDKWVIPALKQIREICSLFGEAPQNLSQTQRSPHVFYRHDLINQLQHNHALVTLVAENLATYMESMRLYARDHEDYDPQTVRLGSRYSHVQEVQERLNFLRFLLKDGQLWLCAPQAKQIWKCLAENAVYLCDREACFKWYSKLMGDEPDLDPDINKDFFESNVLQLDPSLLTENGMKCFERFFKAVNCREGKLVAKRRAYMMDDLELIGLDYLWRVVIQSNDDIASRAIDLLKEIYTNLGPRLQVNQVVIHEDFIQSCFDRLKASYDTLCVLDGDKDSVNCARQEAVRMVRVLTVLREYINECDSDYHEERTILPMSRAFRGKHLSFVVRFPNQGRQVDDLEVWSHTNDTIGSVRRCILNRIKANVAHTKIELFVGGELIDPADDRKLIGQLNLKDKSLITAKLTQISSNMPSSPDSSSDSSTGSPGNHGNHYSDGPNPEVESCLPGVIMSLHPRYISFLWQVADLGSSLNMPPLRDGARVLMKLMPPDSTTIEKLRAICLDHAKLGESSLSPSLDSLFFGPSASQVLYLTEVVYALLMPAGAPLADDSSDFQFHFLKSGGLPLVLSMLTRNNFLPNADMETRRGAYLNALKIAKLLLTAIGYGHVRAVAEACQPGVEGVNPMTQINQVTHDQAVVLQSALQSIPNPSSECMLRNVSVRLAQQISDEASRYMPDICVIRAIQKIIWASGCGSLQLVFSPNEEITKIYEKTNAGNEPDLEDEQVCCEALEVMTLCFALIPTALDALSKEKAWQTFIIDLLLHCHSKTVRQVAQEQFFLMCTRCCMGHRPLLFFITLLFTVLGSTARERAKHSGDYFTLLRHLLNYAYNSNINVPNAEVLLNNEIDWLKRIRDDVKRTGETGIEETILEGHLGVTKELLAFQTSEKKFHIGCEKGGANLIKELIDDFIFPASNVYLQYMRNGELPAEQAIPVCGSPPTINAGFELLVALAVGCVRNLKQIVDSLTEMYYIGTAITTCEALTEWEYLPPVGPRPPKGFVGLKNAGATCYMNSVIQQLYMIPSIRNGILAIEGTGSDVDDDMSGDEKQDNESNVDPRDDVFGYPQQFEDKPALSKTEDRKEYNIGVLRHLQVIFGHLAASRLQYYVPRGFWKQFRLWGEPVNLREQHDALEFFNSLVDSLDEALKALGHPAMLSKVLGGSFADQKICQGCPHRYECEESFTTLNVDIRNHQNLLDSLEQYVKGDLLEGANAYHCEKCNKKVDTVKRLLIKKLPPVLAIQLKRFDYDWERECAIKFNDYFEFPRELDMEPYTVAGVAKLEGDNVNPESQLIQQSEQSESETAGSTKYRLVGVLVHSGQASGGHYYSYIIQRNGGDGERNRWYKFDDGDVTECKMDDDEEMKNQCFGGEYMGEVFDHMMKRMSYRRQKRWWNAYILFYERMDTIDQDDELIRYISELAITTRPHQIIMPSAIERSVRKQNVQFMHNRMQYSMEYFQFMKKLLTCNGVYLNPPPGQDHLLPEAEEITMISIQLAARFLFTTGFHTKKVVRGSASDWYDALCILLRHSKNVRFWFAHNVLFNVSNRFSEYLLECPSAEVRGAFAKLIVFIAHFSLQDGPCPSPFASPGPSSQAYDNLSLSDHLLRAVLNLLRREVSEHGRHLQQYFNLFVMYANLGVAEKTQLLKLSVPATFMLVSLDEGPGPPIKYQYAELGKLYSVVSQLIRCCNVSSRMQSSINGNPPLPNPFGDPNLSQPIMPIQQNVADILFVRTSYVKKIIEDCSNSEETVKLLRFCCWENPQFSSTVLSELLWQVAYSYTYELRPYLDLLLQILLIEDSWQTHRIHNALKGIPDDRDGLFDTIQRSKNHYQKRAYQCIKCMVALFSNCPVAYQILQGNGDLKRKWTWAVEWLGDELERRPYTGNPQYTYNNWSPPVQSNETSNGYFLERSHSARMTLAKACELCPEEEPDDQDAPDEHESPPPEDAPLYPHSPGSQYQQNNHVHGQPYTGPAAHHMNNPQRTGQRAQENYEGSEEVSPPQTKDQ
# Chain of USP7 (Q93009 whole entry, looked up): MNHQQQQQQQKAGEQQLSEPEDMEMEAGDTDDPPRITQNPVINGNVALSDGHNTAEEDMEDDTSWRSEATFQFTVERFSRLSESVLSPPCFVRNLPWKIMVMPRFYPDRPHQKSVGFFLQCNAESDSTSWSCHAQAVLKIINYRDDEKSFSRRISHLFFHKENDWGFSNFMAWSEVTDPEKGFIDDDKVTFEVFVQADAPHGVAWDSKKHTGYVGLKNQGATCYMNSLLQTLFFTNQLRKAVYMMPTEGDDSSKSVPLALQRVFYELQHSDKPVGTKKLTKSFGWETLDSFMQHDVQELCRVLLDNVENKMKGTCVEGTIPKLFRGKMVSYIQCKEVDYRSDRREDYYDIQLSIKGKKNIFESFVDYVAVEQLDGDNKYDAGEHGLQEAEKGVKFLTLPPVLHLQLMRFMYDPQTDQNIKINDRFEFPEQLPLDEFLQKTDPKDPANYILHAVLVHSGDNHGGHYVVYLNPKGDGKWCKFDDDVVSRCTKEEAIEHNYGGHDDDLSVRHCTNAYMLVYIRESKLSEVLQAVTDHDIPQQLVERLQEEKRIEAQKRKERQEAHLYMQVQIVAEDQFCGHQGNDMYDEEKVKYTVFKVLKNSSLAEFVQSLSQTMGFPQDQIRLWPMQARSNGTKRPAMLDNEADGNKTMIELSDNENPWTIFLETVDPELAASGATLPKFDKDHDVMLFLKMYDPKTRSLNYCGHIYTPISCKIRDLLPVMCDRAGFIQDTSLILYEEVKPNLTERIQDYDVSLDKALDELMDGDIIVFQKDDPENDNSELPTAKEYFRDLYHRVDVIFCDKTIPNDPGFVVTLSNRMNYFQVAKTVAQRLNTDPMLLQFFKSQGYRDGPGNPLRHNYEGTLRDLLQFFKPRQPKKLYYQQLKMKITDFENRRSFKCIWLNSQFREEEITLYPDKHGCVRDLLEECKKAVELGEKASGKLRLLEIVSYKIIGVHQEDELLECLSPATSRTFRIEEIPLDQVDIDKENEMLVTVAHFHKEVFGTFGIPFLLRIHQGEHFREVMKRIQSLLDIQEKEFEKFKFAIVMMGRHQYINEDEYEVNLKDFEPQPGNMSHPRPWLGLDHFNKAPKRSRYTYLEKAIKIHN
# Chain of UniProt O00487 (O00487 whole entry): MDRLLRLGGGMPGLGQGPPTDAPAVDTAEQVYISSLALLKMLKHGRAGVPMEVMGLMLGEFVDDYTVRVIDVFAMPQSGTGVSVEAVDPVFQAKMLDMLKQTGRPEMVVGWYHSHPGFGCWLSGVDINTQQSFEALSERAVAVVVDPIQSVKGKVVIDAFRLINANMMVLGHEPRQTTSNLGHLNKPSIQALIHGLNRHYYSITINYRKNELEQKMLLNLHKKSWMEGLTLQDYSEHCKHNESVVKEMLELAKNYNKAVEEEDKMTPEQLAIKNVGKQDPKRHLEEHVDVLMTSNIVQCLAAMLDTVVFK
smiles,measurement,setting,value
O=C(CCl)N(Cc1ccsc1)C1CC1,log2 ratio of Biotin-Ahx-Ub-VS probe labelling,[1],0.171
same,log2 ratio of Biotin-Ahx-Ub-VS probe labelling,[2],-1.25 (active)
same,log2 ratio of Biotin-Ahx-Ub-VS probe labelling,[3],0.0752
same,log2 ratio of Biotin-Ahx-Ub-VS probe labelling,[4],-0.139
same,log2 ratio of Biotin-Ahx-Ub-VS probe labelling,[5],0.0101
